Screens from PubChem BioAssay.
Shn3 inh set2: reduces Shn3 3'UTR luciferase signal in osteoblasts | Clone20 osteoblast Shn3 3'UTR firefly luciferase, 24 h | inhibition, % at 12.5 µM | actives 0.52% (n = 360,000);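 active = mean inhibition of at least 75% with every replicate also reaching 75%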;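 note: 0% = median of neutral control wells and 100% = pilot-screen positive control compound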
TWEAK-Fn14 inh: inhibitors of TWEAK-Fn14 interaction signaling; TWEAK-stimulated Fn14 reporter cells, luciferase luminescence, 8 h; inhibition, % at 10 µM; actives 2% (n = 360,000); in the data active = inhibition above about 50%
MITF TRPM1 inh: MITF TRPM1 promoter inhibition in SK-MEL-5 cells; SK-MEL-5 TRPM1 promoter luciferase, 24 h; inhibition, % at 12.5 µM; actives 0.83% (n = 330,000); AID 488899;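 active = mean inhibition across replicates of 60% or more, whatever share of single replicates reaches that level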
EBV LMP1 NFkB: Epstein-Barr LMP1 NF-kappaB reporter inhibition; LMP1-induced NF-kappaB luciferase reporter cells, luminescence; inhibition, % at 12.5 µM; actives 0.69% (n = 350,000); AID 504558; in the data active = inhibition above about 41%;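 note: 0% = neutral control wells and 100% = reference inhibitor control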
Peg3 promoter: inhibitors of Peg3 promoter; HeLa PEG-Prom luciferase reporter, luminescence, overnight; inhibition, % at 20 µM; actives 1.7% (n = 360,000); AID 588405;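 active = inhibition of at least 50% at 20 µM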
TROY signal inh: inhibitors of TROY-dependent NF-kB signaling. Q293 LMP1-TROYcd NF-kB luciferase reporter, 4 h. inhibition, % at 10 µM. actives 0.98% (n = 360,000);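 active = compounds whose plate-normalised and pattern-corrected inhibition of the luciferase reporter signal at the single screening dose is 50% or more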
The depositor's hits bear a star; u = inconclusive; x = no result given. Rows were chosen to be rich in hits. Some 4.1% of all compounds tested hit in one or more screens of this group.

SMILES	Shn3 inh set2	TWEAK-Fn14 inh	MITF TRPM1 inh	EBV LMP1 NFkB	Peg3 promoter	TROY signal inh
Cc1ccc(NC(=O)C(=O)Nc2ccccn2)cc1	12.7	85.7*	2.6	56.1*	-0.2	57.2*
COCCn1c(SCc2ccc(OC)c(F)c2)nnc1-c1ccncc1	-14.9	9.2	-5.7	2.0	14.2	-15.1
CC1S/C(=C(\C#N)C(=O)NCc2ccco2)N(Cc2ccco2)C1=O (centres undefined)	0.8	5.7	3.0	40.6*	12.7	17.7
NC(=O)NC(=O)COC(=O)/C=C/c1cccc(Br)c1	-1.4	-4.8	0.7	0.9	6.2	4.2
CNc1ccc2ncc(-c3ccc(OC)c(OC)c3)n2n1	29.3	83.5*	x	x	27.5	56.7*
O=C(O)c1cccc(N/N=C/c2ccc(-c3ccccc3)cc2)c1	-6.6	-14.6	24.0	8.2	-43.2	-103.9
CSc1nc2c(cnn2-c2ccc(C)c(C)c2)c(=O)[nH]1	-7.0	-29.6	28.7	6.0	59.0*	0.2
CN1N=C2c3ccccc3CCC2C1c1ccc(F)cc1 (centres undefined)	-38.0	53.5*	x	x	-279.3	60.0*
NC1=C(Cl)C(=O)c2ccccc2C1=O	-1.8	4.6	94.9*	1.7	-62.1	-22.1
N#CCSc1nc2sc3c(c2c(=O)n1C1CCCCC1)CCCC3	10.9	58.4*	4.9	-9.2	17.7	38.8
Cc1ccc([N+](=O)[O-])cc1NC(=O)CSc1nnc(C)n1CC1CCCO1 (centres undefined)	-4.8	2.5	0.1	-10.3	-12.7	-0.1
CCC/C(C#CCCN1C(=O)c2ccccc2C1=O)=C1/c2ccccc2C(=O)N1c1ccccc1	-3.3	14.2	-5.6	2.4	37.0	-13.6
Cc1cc(C)nc(Nc2nc(-c3ccccc3)cs2)n1	-27.1	62.6*	-0.1	-53.8	-158.8	38.7
CCOc1ccc(C(C(=O)NC2CCCC2)N(C(=O)c2snc(C(N)=O)c2N)c2cccc(O)c2)cc1 (centres undefined)	5.8	26.7	-0.3	-0.1	52.7*	12.8
O=C1C(=Cc2ccc(F)cc2)Cc2ccccc21	-18.7	-35.4	x	x	-106.0	-59.0
COc1ccc(N2C(=O)C3CC(C)=C(C)CC3C2=O)c(OC)c1 (centres undefined)	24.5	8.5	12.9	-2.4	-7.7	10.3
Fc1ccc(-c2nnc(-c3ccc(Cl)cc3Cl)o2)cc1	8.5	56.2*	x	3.5	-108.6	-19.7
CCC(=O)Nc1cccc(C2=NOC3(C2)C[C@@H](C(N)=O)N(C(=O)C(c2ccccc2)c2ccccc2)C3)c1 (some centres undefined)	-12.5	7.7	4.4	-0.4	1.1	0.4
CNC(=S)N1N=C2c3ccccc3CCC2C1c1ccccc1Cl (centres undefined)	19.1	3.8	3.1	-3.0	30.5	3.1
O=C(Cc1ccccc1)NCC(=O)N1CCN(c2ccc(F)cc2)CC1	-17.6	-3.4	x	-5.6	13.1	1.3
CCOC(=O)c1ccc(-n2c(C)ccc2C)cc1	-7.2	-16.8	-9.2	-4.6	3.0	1.1
CSc1ncc(Cl)c(C(=O)Nc2nnc(SC/C=C/c3ccccc3)s2)n1	-36.9	-12.3	10.2	0.2	13.3	30.2
CC(=O)c1cccc(NC(=O)CCN2C(=O)C3C4CCC(C4)C3C2=O)c1 (centres undefined)	-1.1	-6.2	0.4	6.1	1.6	-16.4
Cc1ccc(C(=O)N2CCc3ccccc32)cc1NC(=O)c1ccco1	-6.0	89.0*	16.3	-0.1	10.9	-2.6
O=C(c1ccco1)N1CCN(C(=O)C2CCCc3c2[nH]c2ccc(Cl)cc32)CC1 (centres undefined)	-3.2	65.9*	6.1	19.2	23.8	x
SMILES	Shn3 inh set2	TWEAK-Fn14 inh	MITF TRPM1 inh	EBV LMP1 NFkB	Peg3 promoter	TROY signal inh
O=C(CN1CCCC1c1ccc2c(c1)OCCO2)NC(=O)Nc1ccccc1 (centres undefined)	-17.2	67.8*	-7.2	-4.4	-28.9	59.5*
Cc1ccc(C(=O)Nc2ncc3c(Cl)cccc3n2)cc1	-1.1	82.2*	6.9	51.2*	-30.8	39.0
CCNS(=O)(=O)c1ccc(Br)c(C(=O)OC(C)C(=O)NCC2CCCCC2)c1 (centres undefined)	-9.0	0.3	-9.7	-6.9	-15.5	7.3
CNC(=O)c1ccc(-c2cc3onc(-c4ccccc4)c3c(=O)n2C)cc1	-48.1	5.3	-91.8	-4.5	-262.1	-30.9
CC[n+]1c(/C=C/c2ccc(N(C)C)cc2)ccc2ccccc21	u	70.7*	89.6*	52.2*	49.4	74.2*
C#CCOCCOCCOCCNc1nc(N2CCN(C(=O)CCCCCCCCCCNC(=O)Cn3cc(CCCCCN)nn3)CC2)nc(N2CCN(C(=O)CCCCCCCCCCNC(=O)[C@@H](CCSC)n3cc(CCO)nn3)CC2)n1	5.0	-24.5	34.6	5.3	77.0*	-20.8
Nc1cc(N)nc(SCC(=O)c2ccc3c(c2)NC(=O)CO3)n1	-2.2	-15.7	5.3	44.4*	6.7	2.4
CC1(C(=O)Nc2cnc3ccccc3c2)CCN1C(=O)CCc1ccccc1 (centres undefined)	14.3	5.4	x	x	-0.4	8.9
COc1ccc(C2CC(c3ccccc3)=NN2C(=O)COC(=O)c2cnc(Cl)c(Cl)c2)cc1 (centres undefined)	-0.9	-71.4	10.9	8.4	99.4*	-45.0
N#Cc1c(N)n(C2OC(CO)C(O)C2O)c2ncnc(N)c12 (centres undefined)	65.1	100.7*	70.6*	65.9*	96.1*	61.9*
C[C@H](CO)N1C[C@H](C)[C@@H](CN(C)C(=O)c2ccc3c(c2)OCO3)Oc2cc(/C=C/c3ccccc3)ccc2S1(=O)=O	13.2	-15.2	x	-0.2	61.8*	2.7
CS(=O)(=O)c1ccc(C(=O)OCC(=O)NC(=O)C2COc3ccccc3O2)cc1[N+](=O)[O-] (centres undefined)	-41.5	55.4*	16.6	-25.7	8.4	8.3
CC(=O)N1C[C@@H](CO)[C@@H](N(C)C(=O)C(C)(C)C)C[C@H]1c1ccccc1	-11.0	-0.8	x	x	-5.9	7.9
CCOC(=O)N1CCN(Cc2cn[nH]c2-c2cc3ccccc3o2)CC1	3.7	-10.4	8.9	-6.6	-14.9	0.3
CC(C)CN(C(=O)COC(=O)COc1ccc2c(c1)CCC2)c1c(N)n(Cc2ccccc2)c(=O)[nH]c1=O	4.3	-13.8	5.9	-2.5	-6.7	8.6
COc1ccc(CN=C(Nc2ccccc2)SC2CC(=O)NC2=O)cc1 (centres undefined)	-3.1	6.8	-9.5	-3.5	11.1	-3.3
O=S(=O)(Nc1ccc(F)cc1Cl)c1ccc(-c2cnc(C3CC3)o2)cc1	54.4	21.7	43.6	11.8	7.7	52.2*
Cc1ccccc1OCc1nc2ccccc2c(=O)n1/N=C/c1cn[nH]c1-c1ccccc1	-38.6	10.3	-26.4	1.1	39.6	-31.5
Cc1ccc(NS(=O)(=O)c2ccc(NC(=O)C(C)Sc3ccc(Cl)cc3)cc2)c(C)c1 (centres undefined)	37.4	42.8	10.5	60.5*	24.8	49.9
O=C(NCCc1ccc(Cl)cc1Cl)C1=CC=CN2CCS(=O)(=O)N=C12	-10.6	9.9	4.4	-1.5	3.5	-5.2
O=c1c2c(nc3n1CCCCC3)sc1c(O)c(Br)ccc12	-26.6	67.7*	-38.5	18.6	-64.0	35.5
Cc1[nH]c2ccccc2c1/C=N/Nc1nc2ccccc2[nH]1	17.8	95.3*	-104.9	-25.8	-123.1	57.1*
